# The supplement of paper PMC6555819
# Key:
# Experiment in all cases: PBM binding z-score (relative to random genomic background probes); higher = stronger binding; sequences stand for … in GC…GCGATTGACAGCGTAGAATGAAGG
# [1] = system: FXR:RXRa (NR concentration 270 nM, RXRa partner concentration 90 nM)
# In short: (§1)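 Ligand-free nuclear receptor dimers were bound for 1 h to custom Agilent 4×180K protein-binding microarrays. Detection used antibodies against each partner (one per run). Binding z-scores rest on regression-normalized fluorescence, with random background probes as the reference.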
# [2] = system: LXRa:RXRa (NR concentration 270 nM, RXRa partner concentration 90 nM)
# In short: as §1
# [3] = system: LXRa homodimer (NR concentration 270 nM)
# In short: as §1
# [4] = system: LXRb:RXRa (NR concentration 270 nM, RXRa partner concentration 90 nM)
# In short: as §1
# [5] = system: LXRb homodimer (NR concentration 270 nM)
# In short: as §1
# [6] = system: PPARa:RXRa (NR concentration 270 nM, RXRa partner concentration 90 nM)
# In short: as §1
# [7] = system: PPARg:RXRa (NR concentration 180 nM, RXRa partner concentration 90 nM)
# In short: as §1
# [8] = system: PPARg:RXRa 270nM:90nM, anti-RXR (NR concentration 270 nM, RXRa partner concentration 90 nM)
# In short: as §1
# [9] = system: PPARg:RXRa 30nM:10nM, anti-RXR (NR concentration 30 nM, RXRa partner concentration 10 nM)
# In short: as §1
# [10] = system: PPARg:RXRa 90nM:30nM, anti-RXR (NR concentration 90 nM, RXRa partner concentration 30 nM)
# In short: as §1
# [11] = system: PPARg:RXRa DBDmut IVT, anti-RXR (DBD mutation: RXRa K156A/R161A, NR concentration 270 nM, RXRa partner concentration 90 nM)
# In short: as §1
# [12] = system: PPARg:RXRa IVT, anti-PPARg (NR concentration 270 nM, RXRa partner concentration 90 nM)
# In short: as §1
# [13] = system: PPARg DBDmut:RXRa IVT, anti-PPARg (DBD mutation: PPARg1 K132A/R137A, NR concentration 270 nM, RXRa partner concentration 90 nM)
# In short: as §1
# [14] = system: PPARg DBDmut IVT, anti-PPARg (DBD mutation: PPARg1 K132A/R137A, NR concentration 270 nM)
# In short: as §1
# [15] = system: PPARg homodimer (NR concentration 180 nM)
# In short: as §1
# [16] = system: PXR:RXRa (NR concentration 270 nM, RXRa partner concentration 90 nM)
# In short: as §1
# [17] = system: PXR homodimer (NR concentration 270 nM)
# In short: as §1
# [18] = system: RARa:RXR (NR concentration 270 nM, RXRa partner concentration 90 nM)
# In short: as §1
# [19] = system: RARa homodimer (NR concentration 270 nM)
# In short: as §1
# [20] = system: RARb:RXRa (NR concentration 270 nM, RXRa partner concentration 90 nM)
# In short: as §1
Sequence,PBM binding z-score [1],PBM binding z-score [2],PBM binding z-score [3],PBM binding z-score [4],PBM binding z-score [5],PBM binding z-score [6],PBM binding z-score [7],PBM binding z-score [8],PBM binding z-score [9],PBM binding z-score [10],PBM binding z-score [11],PBM binding z-score [12],PBM binding z-score [13],PBM binding z-score [14],PBM binding z-score [15],PBM binding z-score [16],PBM binding z-score [17],PBM binding z-score [18],PBM binding z-score [19],PBM binding z-score [20]
TTACCAAGGTGAGCTGAGGTCGCTGATCCAACTC,1.17,0.578,-0.612,0.416,-1.44,1.52,0.0966,1,-0.104,0.763,1.38,1.87,-1.62,-0.0566,-0.197,3.58,-0.341,1.5,-1.47,1.95
TAGCCTAGGTCATGCGGGCCAGTAAAGTGTCGGC,3.65,3.17,-0.0418,1.66,-0.608,3.69,2.07,2.27,-0.0823,1.37,1.41,2.75,0.246,-0.0156,0.811,1.51,-0.33,2.44,-0.385,3.78
CCTACTGCGCCATCAGGTCATTGATATCAACGTT,1.39,1.32,1.7,2.2,1.17,1.73,0.376,0.994,0.212,0.573,0.542,1.25,-0.701,0.364,1.76,1.98,0.943,2.03,0.602,1.76
GGTTGTAGATCAAGGTTAAGAAAGACTAAGCTAA,0.73,1.3,0.323,1.19,0.361,1.5,0.938,1.63,0.752,1.31,0.74,1.03,0.337,0.177,1.28,0.988,0.866,1.16,1.7,1.17
TCTTGTAGATCAGCGGGTTAAGAAAGCTGGCCAA,0.495,0.126,-0.31,0.0907,0.392,0.933,-0.329,1.16,2.52,1.99,1.84,0.55,-0.631,0.232,0.0922,0.359,-0.369,0.653,-0.539,0.032
CGGCCAAGGTCATAGGAGGTCAGTGAAGACAGAT,7.73,7.58,4.26,6.03,0.344,5.82,5.92,5.6,2.38,4.77,2.94,4.46,-0.828,-0.774,4.97,6.76,3.6,5.88,1.82,5.29
CGAACTAGGACAAGGACAGTGAATCTCCGCACGC,0.182,-0.241,-0.152,-0.655,-0.538,0.455,1.22,0.612,-0.234,0.216,5.04,3.15,0.0656,0.471,0.000634,-0.249,-0.177,0.0939,-0.389,0.708
TCGAGTAGTTTAGTCGGGGCATTCAGCCAACATA,-0.125,-0.295,-0.441,0.256,-0.38,0.346,-0.694,0.0847,0.837,0.633,1.24,-0.182,-0.281,-0.699,-0.472,0.139,-0.0137,0.146,-0.408,0.0588
TCATATGGGTAAATGCTAGGTGAAAGTCCGATCT,0.03,0.212,0.0774,0.31,-0.359,0.897,0.667,1.71,2.1,1.91,2.91,2.07,0.703,0.469,-0.0354,0.217,-0.0586,0.519,-0.166,0.208
ACTATTAGTTGACTTAGGGCAACAGATACGACGC,0.0788,0.0659,0.494,0.0147,0.162,-0.0178,0.94,0.32,0.494,0.163,0.146,0.696,1.18,1.49,0.262,0.159,0.123,0.356,0.66,0.851
TCAGACAGGTGAAGGTAACTGAGGTACGCAGTCG,1.04,1.01,-0.19,0.598,-0.756,1.2,0.727,1.98,3.74,2.96,2.45,1.54,0.121,-0.373,0.384,0.388,-0.0672,0.874,0.545,1.04
ACTAGCAGGCAAAGTTTGGGTCACTCAAACAAAG,0.0773,0.185,-0.475,0.807,-0.762,1.33,-0.0441,0.288,-0.32,0.224,-0.359,0.492,-0.258,-0.0533,0.153,0.68,-0.439,1.32,-0.701,1.07
ATCTCTAGGTAAAGATAGTTCAATGAATGCAAAT,0.446,4.83,1.09,1.44,0.777,1.15,1.03,0.735,0.381,0.638,2.11,1.74,1.55,1.22,0.945,1.65,1.02,0.946,1.4,1.07
ATCGAAAGGTCGAGGGGAGTATAGAGAAAGGGAA,4.46,3.49,0.308,2.92,1.64,4.58,2.97,3.17,1.13,2.36,0.44,1.72,1.88,1.27,1.83,2.27,0.897,3.24,1.45,3.97
ATCGAAAGGTCGAGGTGAGTATGGAGAAAGGGAA,3.95,3.28,-0.073,2.56,0.624,4.45,3.02,3.6,1.01,2.39,0.289,2.45,0.568,0.731,1.64,2.3,0.205,2.72,0.528,3.95
GCTAGTTGGTCAGTAAAAGGTCGCACACCGGTCG,0.649,1.35,0.422,1.28,-0.0717,2.31,0.999,2.68,0.448,2.08,0.512,1.32,-0.491,-0.677,1.76,2.07,-0.218,2.6,0.227,2.34
TCATATAGGAAAACAGGTGAAAGTCCGTAAGTTA,1.22,1.13,0.235,1.11,-0.323,1.44,1.13,2.8,4.43,3.77,2.83,1.11,0.0218,0.116,0.804,0.845,0.476,1.14,1.74,0.355
TCAGACAGGTGAAGATAACTCAGGTACGCAGTCG,0.856,0.897,0.162,1.04,-0.112,1.39,1.09,2.31,3.92,2.92,2.79,0.984,0.555,0.567,0.861,0.46,0.241,0.891,0.4,1.1
